Among the test systems are MOLT-4 leukemia; SR leukemia; RPMI-8226 leukemia; OVCAR-8 ovarian; OVCAR-5 ovarian; OVCAR-4 ovarian; SK-OV-3 ovarian; IGROV1 ovarian; OVCAR-3 ovarian; HS 578T breast; NCI/ADR-RES ovarian; T-47D breast; BT-549 breast; MDA-MB-435 melanoma; SW-620 colon; MCF7 breast; HCT-116 colon; KM12 colon; HCC-2998 colon.
Holding throughout (test): NCI-60 one-dose screen, 48 h (100 = growth as untreated, 0 = no growth, -100 = all killed)
Holding throughout (conditions): 10 µM unless noted

About 83,000 compounds went through this panel and 20% of them were active in at least one assay; those are over-represented in the sample as a whole.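 Cell lines were cultured in 96-well plates, exposed to a single compound concentration, and assessed for percent growth 48 hours later.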 Unmarked numbers belong to inactive results. The source made the active and inactive calls. How the source made its calls: active means growth percent below 10; inactive means the rest.

In the case of `CC[C@H](C)[C@@H]1OC(=O)C(C)(C)[C@H](O)[C@H](Cc2ccccc2)OC(=O)[C@H](C(C)C)OC(=O)[C@@H](NC(=O)c2cccc(NC=O)c2O)[C@@H](C)OC1=O`, the growth in the test on MOLT-4 leukemia was 37.7%; in the test on SR leukemia, 43.3%; with RPMI-8226 leukemia it was 29%; in the test with OVCAR-8 ovarian, 51.3%; in the test with OVCAR-5 ovarian, 103%; in the test on OVCAR-4 ovarian, 28.7%. In addition, the growth in the test on SK-OV-3 ovarian was 60.7%; with IGROV1 ovarian, 53.6%; in the test on OVCAR-3 ovarian, 48.2%; with HS 578T breast, 73.4%; in the test on NCI/ADR-RES ovarian, 53.4%; in the test on T-47D breast, 33.2%. In addition, the growth with BT-549 breast is 53.8%; with MDA-MB-435 melanoma, 53.2%; with SW-620 colon, 60.8%; in the test on MCF7 breast it was 40%; in the test on HCT-116 colon, 36.5%; in the test with KM12 colon, 53.5%.

As for `O=[N+]([O-])c1cnc[nH]1`, the growth was 114% in the test with MOLT-4 leukemia; 117% with SR leukemia; 107% in the test with RPMI-8226 leukemia; 109% in the test with OVCAR-8 ovarian; 108% in the test on OVCAR-5 ovarian; 114% with OVCAR-4 ovarian. Besides, the growth in the test with SK-OV-3 ovarian is 110%; in the test on IGROV1 ovarian, 127%; in the test on OVCAR-3 ovarian, 112%; in the test on HS 578T breast it was 106%; in the test on NCI/ADR-RES ovarian, 104%; in the test with T-47D breast, 117%. For the same compound, the growth is 112% in the test with BT-549 breast; 105% in the test with MDA-MB-435 melanoma; 94.8% with MCF7 breast; 106% in the test on HCT-116 colon; 102% in the test on HCC-2998 colon; 107% with KM12 colon.

In the case of `COc1cc(NCCCN=C(N)N)c2ncccc2c1`, the growth in the test on MOLT-4 leukemia was 94.1%; in the test on SR leukemia, 102%; in the test with RPMI-8226 leukemia it was 85.4%; in the test with OVCAR-8 ovarian it was 81.2%; in the test with OVCAR-5 ovarian, 86.2%; in the test with OVCAR-4 ovarian, -95.8% (active). Besides, the growth is 93.4% with SK-OV-3 ovarian; 36% with IGROV1 ovarian; 7.99% (active) in the test with OVCAR-3 ovarian; 88.8% with HS 578T breast; 108% with NCI/ADR-RES ovarian; -0.911% (active) in the test on T-47D breast. The growth was 65.9% in the test with BT-549 breast; 103% in the test on MDA-MB-435 melanoma; -51.3% (active) in the test on MCF7 breast; 78.1% with HCT-116 colon; 94.3% in the test with HCC-2998 colon; 49.3% in the test with KM12 colon.

In the case of `CC1CCCC(C[N+](C)(C)C)C1=O` (centres undefined), the growth with MOLT-4 leukemia was 75.7%; with SR leukemia, 86.8%; with RPMI-8226 leukemia it was 105%; with OVCAR-8 ovarian it was 108%; with OVCAR-5 ovarian, 104%; in the test on OVCAR-4 ovarian, 93.1%. The growth with SK-OV-3 ovarian is 110%; with IGROV1 ovarian it was 92.3%; in the test on OVCAR-3 ovarian, 121%; in the test with HS 578T breast, 111%; in the test with NCI/ADR-RES ovarian it was 107%; in the test with T-47D breast, 84.5%. Moreover, the growth with BT-549 breast was 125%; with MDA-MB-435 melanoma, 106%; in the test with SW-620 colon, 109%; with MCF7 breast, 103%; in the test with HCT-116 colon, 109%; in the test on HCC-2998 colon it was 102%. The growth in the test on KM12 colon was 109%.

Turning to `CC(=O)O[C@H](C[C@H](C(C)C)N(C)C(=O)[C@@H](NC(=O)[C@H]1CCCCN1C)C(C)C)c1nc(C(=O)N[C@@H](Cc2ccccc2)C[C@H](C)C(=O)O)c(C)s1`, the growth in the test on MOLT-4 leukemia is 20.7%; in the test with SR leukemia it was 7.46% (active); in the test on RPMI-8226 leukemia, 25.1%; in the test with OVCAR-8 ovarian it was 20.1%; with OVCAR-5 ovarian, 31%; in the test with OVCAR-4 ovarian it was 50.6%. Further, the growth is 6.87% (active) with SK-OV-3 ovarian; 31.1% in the test on IGROV1 ovarian; 12.5% in the test on OVCAR-3 ovarian; 21.1% in the test on HS 578T breast; 1.59% (active) in the test on NCI/ADR-RES ovarian; 45.7% with T-47D breast. Moreover, the growth with BT-549 breast was -8.43% (active); in the test on MDA-MB-435 melanoma it was -27% (active); in the test on SW-620 colon, 25.5%; in the test with HCC-2998 colon it was 14%; in the test on KM12 colon, 15.6%.

For the compound `CCOc1ccccc1C(=O)OCC(Cl)(Cl)Cl`, the growth is 105% in the test with MOLT-4 leukemia; 93.9% in the test on SR leukemia; 107% with RPMI-8226 leukemia; 102% with OVCAR-8 ovarian; 109% in the test on OVCAR-5 ovarian; 111% in the test on OVCAR-4 ovarian. Moreover, the growth was 106% in the test with SK-OV-3 ovarian; 106% in the test on IGROV1 ovarian; 109% in the test on OVCAR-3 ovarian; 97.9% in the test on HS 578T breast; 108% in the test on NCI/ADR-RES ovarian; 90.6% in the test with T-47D breast. The growth with BT-549 breast is 106%; in the test with MDA-MB-435 melanoma, 107%; with SW-620 colon, 110%; with MCF7 breast, 99.4%; in the test on HCC-2998 colon it was 101%; in the test on KM12 colon it was 101%.

For the compound `CCNc1nc(Cl)nc(NCC)n1`, the growth with MOLT-4 leukemia was 69.8%; in the test with SR leukemia, 75.8%; in the test with RPMI-8226 leukemia, 94.3%; in the test with OVCAR-8 ovarian, 58.9%; in the test on OVCAR-5 ovarian, 104%; in the test with OVCAR-4 ovarian it was 95.6%. Besides, the growth with SK-OV-3 ovarian is 109%; in the test on IGROV1 ovarian, 29.4%; in the test on OVCAR-3 ovarian, 108%; in the test with HS 578T breast, 96.8%; in the test on NCI/ADR-RES ovarian, 101%; in the test with T-47D breast, 91%. Also, the growth with BT-549 breast was 108%; in the test on MDA-MB-435 melanoma, 94.8%; in the test on SW-620 colon, 101%; in the test with MCF7 breast, 98.7%; with HCC-2998 colon, 104%; in the test on KM12 colon it was 106%.

Consider `COc1ccc(/C=C\c2cc(OC)c(OC)c(OC)c2)cc1OCC(=O)Nc1nc2ccc(OC(F)(F)F)cc2s1`, for which the growth is 13.2% in the test with MOLT-4 leukemia; 31.5% with SR leukemia; 22.8% in the test with RPMI-8226 leukemia; 43.2% with OVCAR-8 ovarian; 112% with OVCAR-5 ovarian; 64.4% in the test on OVCAR-4 ovarian. Also, the growth with SK-OV-3 ovarian is 48.4%; with IGROV1 ovarian, 30.3%; with OVCAR-3 ovarian it was -30.7% (active); with HS 578T breast, 12.5%; in the test on NCI/ADR-RES ovarian, -7.34% (active); in the test with T-47D breast, 22.4%. Moreover, the growth is 58.7% with BT-549 breast; -30.2% (active) in the test with MDA-MB-435 melanoma; 25.1% in the test on SW-620 colon; 24.3% with MCF7 breast; 19.5% in the test with HCT-116 colon; 19.2% with KM12 colon.
